Experimental findings from PubChem BioAssay (NCI) are described below.

The panel holds about 83,000 compounds, 20% with a hit somewhere; the sample as a whole holds those more often.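 The test compound was applied at a single concentration to cells in 96-well plates for 48 hours, and percent growth was recorded.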 Values without a mark were called inactive. Activity calls are given as the source filed them. Rule for the calls: active = growth percent below 10; inactive = the rest.

Test systems include SK-MEL-2 melanoma; EKVX NSCLC; SN12C renal; UO-31 renal; TK-10 renal; ACHN renal; A498 renal; CCRF-CEM leukemia; MOLT-4 leukemia; SR leukemia; RPMI-8226 leukemia; OVCAR-8 ovarian; OVCAR-5 ovarian; OVCAR-4 ovarian; SK-OV-3 ovarian; IGROV1 ovarian; OVCAR-3 ovarian; HS 578T breast; NCI/ADR-RES ovarian; CAKI-1 renal.
Common to all, as to test: NCI-60 one-dose screen, 48 h (100 = growth as untreated, 0 = no growth, -100 = all killed)
Common to all, as to conditions: 10 µM unless noted

On to `O=C1c2ccccc2OC=C(c2ccccc2)N1CCCCNc1ccc(S(=O)(=O)Nc2ncccn2)cc1`, for which the growth is 99.1% with SK-MEL-2 melanoma; 90% in the experiment on EKVX NSCLC; 99.1% in the experiment with SN12C renal; 85.7% in the experiment with UO-31 renal; 96.6% with TK-10 renal; 100% with ACHN renal. Also, the growth was 80.2% with A498 renal; 75.6% in the experiment with CCRF-CEM leukemia; 85.3% in the experiment with MOLT-4 leukemia; 78.9% in the experiment with SR leukemia; 83.2% in the experiment with RPMI-8226 leukemia; 92.2% in the experiment with OVCAR-8 ovarian. In addition, the growth was 105% with OVCAR-5 ovarian; 106% in the experiment with OVCAR-4 ovarian; 96.6% in the experiment with SK-OV-3 ovarian; 104% in the experiment on IGROV1 ovarian; 104% in the experiment on OVCAR-3 ovarian; 92.8% in the experiment with HS 578T breast. In addition, the growth in the experiment on NCI/ADR-RES ovarian is 98.6%.
`OCC(O)c1nc2ccc3[nH]ncc3c2c2c1CCCC2` (centres undefined): the growth was 9.63% (active) with SK-MEL-2 melanoma; 5.55% (active) in the experiment with EKVX NSCLC; 11.8% with SN12C renal; 7.51% (active) with UO-31 renal; 4.51% (active) in the experiment with TK-10 renal; 4.18% (active) with ACHN renal. Besides, the growth was 7.54% (active) in the experiment with CAKI-1 renal; 6.71% (active) with CCRF-CEM leukemia; 1.37% (active) with MOLT-4 leukemia; -4.58% (active) in the experiment on SR leukemia; 10.2% with RPMI-8226 leukemia; 10.8% in the experiment on OVCAR-8 ovarian. Further, the growth was 10.2% in the experiment on OVCAR-5 ovarian; 50.4% in the experiment with OVCAR-4 ovarian; 40.9% with SK-OV-3 ovarian; 10.4% in the experiment with IGROV1 ovarian; 16.1% with OVCAR-3 ovarian; 9.22% (active) in the experiment with NCI/ADR-RES ovarian.
On to `O=C(CN1CCCCC1)Nc1ccc2oc(=O)ccc2c1`, for which the growth in the experiment on SK-MEL-2 melanoma is 96.8%; in the experiment on EKVX NSCLC, 101%; in the experiment on SN12C renal it was 101%; in the experiment on UO-31 renal it was 79.1%; in the experiment on TK-10 renal it was 108%; in the experiment on ACHN renal, 111%. Further, the growth in the experiment with A498 renal was 106%; in the experiment with CCRF-CEM leukemia, 86%; in the experiment on MOLT-4 leukemia, 83.1%; in the experiment with SR leukemia, 84.4%; in the experiment on RPMI-8226 leukemia, 90.7%; in the experiment with OVCAR-8 ovarian, 97.8%. Also, the growth with OVCAR-5 ovarian was 122%; in the experiment on OVCAR-4 ovarian it was 120%; in the experiment with SK-OV-3 ovarian it was 109%; with IGROV1 ovarian, 102%; in the experiment on OVCAR-3 ovarian, 111%; with HS 578T breast it was 97%. Also, the growth in the experiment on NCI/ADR-RES ovarian was 107%.
As to `CC(C)CSc1nc(N)nc2c1ncn2C1OC(CO)C(O)C1O` (centres undefined), the growth is 111% with SK-MEL-2 melanoma; 93.2% in the experiment with EKVX NSCLC; 94% in the experiment on SN12C renal; 95.2% in the experiment on UO-31 renal; 107% in the experiment with TK-10 renal; 94.6% in the experiment with ACHN renal. For the same molecule, the growth in the experiment with CAKI-1 renal is 82.8%; with CCRF-CEM leukemia, 102%; in the experiment on MOLT-4 leukemia, 110%; in the experiment with SR leukemia, 111%; in the experiment with RPMI-8226 leukemia, 103%; in the experiment with OVCAR-8 ovarian, 110%. In addition, the growth with OVCAR-4 ovarian is 109%; with SK-OV-3 ovarian, 103%; in the experiment on IGROV1 ovarian, 93.4%; in the experiment with OVCAR-3 ovarian, 116%.
With `Cc1nn(-c2cc(=O)[nH]c3ccccc23)c(N)c1C#N`, the growth with SK-MEL-2 melanoma is 103%; in the experiment with EKVX NSCLC it was 96.3%; in the experiment with SN12C renal, 101%; in the experiment with UO-31 renal it was 67.5%; with TK-10 renal, 112%; with ACHN renal, 101%. Further, the growth in the experiment with CAKI-1 renal was 87.5%; in the experiment with CCRF-CEM leukemia, 102%; with MOLT-4 leukemia, 106%; with SR leukemia it was 105%; in the experiment with RPMI-8226 leukemia, 99.9%; with OVCAR-5 ovarian, 101%. In addition, the growth in the experiment on OVCAR-4 ovarian was 105%; in the experiment on SK-OV-3 ovarian, 111%; in the experiment with IGROV1 ovarian, 77.7%; in the experiment on OVCAR-3 ovarian, 106%; in the experiment on HS 578T breast it was 98.6%; in the experiment on NCI/ADR-RES ovarian it was 108%.
For `CC(O)CN(CC(C)O)c1ccc2c(c1)Cc1cc([N+](=O)[O-])ccc1-2` (centres undefined), the growth in the experiment on SK-MEL-2 melanoma is 95.9%; in the experiment on EKVX NSCLC, 74.8%; in the experiment with SN12C renal it was 99.6%; with UO-31 renal, 63.2%; in the experiment on TK-10 renal it was 97.3%; with ACHN renal it was 93%. The growth in the experiment on CAKI-1 renal is 84.6%; in the experiment on CCRF-CEM leukemia, 106%; in the experiment on SR leukemia, 62.5%; with RPMI-8226 leukemia it was 104%; in the experiment with OVCAR-8 ovarian, 118%; in the experiment with OVCAR-5 ovarian, 86.2%. Moreover, the growth with OVCAR-4 ovarian is 112%; in the experiment on SK-OV-3 ovarian, 108%; in the experiment with IGROV1 ovarian, 55.6%; with OVCAR-3 ovarian, 91.7%; in the experiment with HS 578T breast, 95.8%; in the experiment on NCI/ADR-RES ovarian, 92.9%.
With `COc1ccc(N=Nc2nccs2)c(O)c1`, the growth is 64.2% in the experiment with SK-MEL-2 melanoma; 30.9% in the experiment with EKVX NSCLC; 50.3% in the experiment with SN12C renal; 13.1% in the experiment on UO-31 renal; 51.3% in the experiment with TK-10 renal; 18.4% in the experiment on ACHN renal. For the same molecule, the growth in the experiment with A498 renal was 86.5%; in the experiment on CCRF-CEM leukemia, 4.6% (active); in the experiment with MOLT-4 leukemia, 4.68% (active); in the experiment on SR leukemia it was 11.5%; in the experiment on RPMI-8226 leukemia, 21.6%; in the experiment with OVCAR-8 ovarian it was 20.2%. The growth in the experiment with OVCAR-5 ovarian is 87.2%; in the experiment with OVCAR-4 ovarian it was 22.4%; in the experiment on SK-OV-3 ovarian, 52.4%; in the experiment with IGROV1 ovarian, 25%; in the experiment with OVCAR-3 ovarian it was 33.1%; in the experiment with HS 578T breast, 85.3%. The growth in the experiment on NCI/ADR-RES ovarian was 14.4%.
With `Cc1cc(N2CCN(C)CC2)nc(NC2CCCC(Nc3ccnc4cc(Cl)ccc34)C2)n1` (centres undefined), the growth in the experiment on SK-MEL-2 melanoma is -66.7% (active); in the experiment on EKVX NSCLC, 34.4%; with SN12C renal, -21% (active); with UO-31 renal it was -100% (active); with TK-10 renal it was -75.8% (active); with ACHN renal, -88.6% (active). Moreover, the growth in the experiment with A498 renal was 54.5%; with CCRF-CEM leukemia, -26% (active); with MOLT-4 leukemia, 1.05% (active); in the experiment with SR leukemia, -31% (active); in the experiment on RPMI-8226 leukemia, -47.8% (active); in the experiment on OVCAR-8 ovarian, 5.87% (active). The growth with OVCAR-5 ovarian was 9.67% (active); with OVCAR-4 ovarian, 20.3%; with SK-OV-3 ovarian it was 18.6%; in the experiment on IGROV1 ovarian it was 10.5%; in the experiment with OVCAR-3 ovarian, -18.7% (active); in the experiment on HS 578T breast, -18.7% (active).
Consider `CN(C)c1ccc(N=Nc2ccc(Br)cn2)c(O)c1`, for which the growth in the experiment on SK-MEL-2 melanoma was 18.8%; in the experiment on EKVX NSCLC, 14.3%; in the experiment on SN12C renal, 12.3%; in the experiment with UO-31 renal it was 3.75% (active); with TK-10 renal it was 33.9%; in the experiment on ACHN renal, 7.81% (active). The growth is 53.9% in the experiment with A498 renal; -0.72% (active) with CCRF-CEM leukemia; 1.73% (active) in the experiment on MOLT-4 leukemia; 3.15% (active) in the experiment on SR leukemia; 11.9% with RPMI-8226 leukemia; 15.5% in the experiment on OVCAR-8 ovarian. Moreover, the growth in the experiment with OVCAR-5 ovarian was 59.6%; in the experiment with OVCAR-4 ovarian it was 1.05% (active); in the experiment with SK-OV-3 ovarian it was 25.9%; in the experiment on IGROV1 ovarian, 16%; in the experiment on OVCAR-3 ovarian, 14.8%; in the experiment on HS 578T breast, 64%. Also, in the experiment on NCI/ADR-RES ovarian, the growth is 12.8%.
